G9a block: blocks human histone lysine methyltransferase G9a | Q96KQ7 | G9a H3K9 monomethylation, AlphaScreen, 2 h | Potency, µM (titrated, usually from 102 µM), without a hit: at the highest dose activity, negative = inhibition, actives largely listed as inhibitors | actives 8.8% (n = 350,000); also: % is scaled to controls: 0 for no effect and ±100 for the full control effect; nearly all actives have a fitted effect of over 75% in size
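Using a bead-based AlphaScreen, monomethylated H3K9 product from 2 h room-temperature reactions (G9a 20 nM, peptide 500 nM, SAM 20 uM) was detected with 0.5 ug/mL rabbit anti-H3K9me1 antibody.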
BAZ2B block: BAZ2B (human) inhibition; actives 4.4% (n = 360,000); Potency, µM (top dose mostly 114 µM), for the others: top-dose activity change, negative = inhibition, usual class: inhibitors; Q9UIF8; AID 504333; AlphaScreen BAZ2B-H3K14Ac peptide displacement; also: % is scaled to controls: 0 for no effect and ±100 for the full control effect; nearly all actives have a fitted effect of over 60% in size
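BAZ2B 50 nM plus b-H3(5-23)K14Ac 50 nM, PBS pH 7.4/0.01% Tween-20, 30 min RT; compound added (max 110 uM), 30 min RT; streptavidin donor/Ni-chelate acceptor beads 10 ug/mL final, 20 min dark; AlphaScreen read.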
L3MBTL1 inh: blocks human L3MBTL1. Potency, µM (series often up to 57.1 µM), inactives show at the top dose activity, negative = inhibition, most hits filed as inhibitors. actives 0.66% (n = 230,000). Q9Y468. AlphaScreen L3MBTL1–H3K9me1 peptide binding; also: % is scaled to controls: 0 for no effect and ±100 for the full control effect; nearly all actives have a fitted effect of over 60% in size
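AlphaScreen assay: L3MBTL1 (50 nM final) was preincubated 30 min at room temperature with biotinylated H3(1-15)K9me1 peptide (75 nM final), then 30 min with library compounds; streptavidin donor and nickel chelate acceptor beads (10 ug/mL final) added, 30 min dark.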
JMJD2A Tudor inh: inhibitors of human JMJD2A Tudor domain. AlphaScreen JMJD2A-Tudor / H3K4me3 peptide binding. actives 4.4% (n = 390,000). Potency, µM (titrated, usually from 114 µM), inactives show at the highest dose activity change, negative = inhibition, most hits filed as inhibitors. O75164; also: % is scaled to controls: 0 for no effect and ±100 for the full control effect; nearly all actives have a fitted effect of over 50% in size
Target sequence (O75164 whole entry, looked up, the tested form may be a part): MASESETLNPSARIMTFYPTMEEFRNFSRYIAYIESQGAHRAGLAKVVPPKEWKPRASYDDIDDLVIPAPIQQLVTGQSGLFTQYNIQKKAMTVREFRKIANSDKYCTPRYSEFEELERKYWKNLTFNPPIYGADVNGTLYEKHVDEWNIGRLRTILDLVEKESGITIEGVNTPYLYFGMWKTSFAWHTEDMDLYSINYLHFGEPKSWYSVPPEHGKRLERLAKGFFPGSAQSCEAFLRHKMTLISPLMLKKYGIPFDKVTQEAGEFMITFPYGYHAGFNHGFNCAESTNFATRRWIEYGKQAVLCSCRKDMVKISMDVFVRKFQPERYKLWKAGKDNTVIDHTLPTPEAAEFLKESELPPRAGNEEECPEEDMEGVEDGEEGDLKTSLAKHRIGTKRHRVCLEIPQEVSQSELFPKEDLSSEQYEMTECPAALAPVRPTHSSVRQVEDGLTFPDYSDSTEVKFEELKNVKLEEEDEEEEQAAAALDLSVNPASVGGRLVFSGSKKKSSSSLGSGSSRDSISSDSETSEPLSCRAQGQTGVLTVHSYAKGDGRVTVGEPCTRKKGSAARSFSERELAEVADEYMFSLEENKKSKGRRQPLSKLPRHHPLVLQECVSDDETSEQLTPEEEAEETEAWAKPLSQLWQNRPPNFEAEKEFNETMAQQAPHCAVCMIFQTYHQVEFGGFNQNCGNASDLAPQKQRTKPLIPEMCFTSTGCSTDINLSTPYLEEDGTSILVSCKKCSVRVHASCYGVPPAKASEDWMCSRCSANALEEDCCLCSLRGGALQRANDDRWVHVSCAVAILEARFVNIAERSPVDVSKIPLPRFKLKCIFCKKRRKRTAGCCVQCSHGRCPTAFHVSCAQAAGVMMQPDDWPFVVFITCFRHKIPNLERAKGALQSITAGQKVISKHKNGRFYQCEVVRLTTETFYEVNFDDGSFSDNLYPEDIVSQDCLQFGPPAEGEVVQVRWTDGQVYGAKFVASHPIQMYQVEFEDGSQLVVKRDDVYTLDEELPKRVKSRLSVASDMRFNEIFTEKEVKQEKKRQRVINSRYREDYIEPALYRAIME
HP1b chromo inh: HP1-beta chromodomain-methylated histone interaction inhibition. Potency, µM (series often up to 114 µM), for inactives: at the highest dose activity change, negative = inhibition, actives largely listed as inhibitors. actives 0.56% (n = 390,000). AID 540317. AlphaScreen HP1-beta / biotin-H3K9me3 peptide binding; also: nearly all actives have a fitted effect of over 70% in size
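AlphaScreen: HP1-beta (50 nM) preformed 30 min with biotin-H3(1-18)K9me3 peptide (50 nM) in PBS pH 7.4, 0.01% Tween-20. Compound added for 30 min at RT, then streptavidin donor/nickel chelate acceptor beads (10 ug/mL) for 30 min.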
* marks the source's active call; other numbers are inactive results; ? = inconclusive; / = no result given; [ ] = another dose, or the depositor's remark. This is a sample that favours compounds with a hit; in the whole collection about 11% have one here. Calls follow the shape of the dose curve; as a rule, active = well fitted inhibition curve with a large enough effect; inconclusive = small, poorly fitted or top-dose-only effect; inactive = no such curve, though single readings can be large or run the other way. Potency is read from the fitted curve at half-maximal effect.

SMILES	G9a block	BAZ2B block	L3MBTL1 inh	JMJD2A Tudor inh	HP1b chromo inh
CCOC(=O)c1ccc(N2CCN(c3cc(C)ccc3C)CC2)c(N)c1	45µM*	?	/	?	3%
Clc1ccc(CN2CCN(c3ncccn3)CC2)cc1Cl	/	79µM*	-3%	13µM*	-24%
CC(C)(C)c1ccc(C(=O)Nc2onc3c2CCCC3)cc1	2%[59 µM]	1%	/	-18%	39%
Cc1cccc(NC(=O)CN2C(=O)N/C(=C\c3cccn3-c3cccc(C(=O)O)c3)C2=O)c1	35µM*	56µM*	/	-28%	-30%
COc1ccccc1-c1cc(NC(=O)COc2ccccc2Cl)n(-c2ccccc2)n1	2%[59 µM]	4%	/	-15%	24%[57 µM]
O=C(Nc1ccc(OCc2cc(=O)n3c4c(sc3n2)CCCC4)cc1)c1cccc(F)c1	-13%[59 µM]	-3%	/	-12%	24%
CCCCCOc1ccc(C2C(C(=O)c3ccc(C)o3)=C(O)C(=O)N2c2cc(C)on2)cc1 (centres undefined)	45µM*	-20%	/	?	16%
CCCn1nnnc1NC(=O)CSc1ccc(Cl)cc1	6%[12.7 µM]	?	-2%	?	34%
O=C(NNC(=S)NC(=O)c1cccs1)c1ccc(O)cc1	40µM*	0%	/	-22%	50%
COc1cccc(/C=C2/Sc3ccc(C(=O)NCCCN4CCCC4)cc3NC2=O)c1	-10%[59 µM]	?	/	-34%	-6%[57 µM]
CC1(C)O[C@H]2OC([C@H](O)CON3C(=O)c4ccccc4C3=O)[C@H](O)[C@H]2O1 (some centres undefined)	45µM*	-31%	-1%	-33%	18%
CC[N+](C)(CC)CCOC(=O)C(O)(c1ccccc1)C1CCCCC1 (centres undefined)	-11%[12.7 µM]	-15%	4%	-6%	41%
CCOC(=O)c1sc(NC(=O)c2cccnc2)c(C#N)c1C	11µM*	-8%	4%	-9%	27%
Cc1cccc(OCC(=O)N2CCC(c3nc4ccccc4o3)CC2)c1C	2%[59 µM]	0%	/	2%	29%
CCCCSCc1nc2ccccn2c1Br	13µM*	-37%	-20%	-8%	62%
O=C(NNC(=S)Nc1ccc(F)cc1)c1cccc([N+](=O)[O-])c1	45µM*	-4%	1%	-20%	-4%
COc1cccc(OC)c1OCCN1CCCC1	/	-5%	1%	-22%	19%
C[C@H](CO)N1C[C@H](C)[C@@H](CN(C)S(=O)(=O)c2ccccc2)Oc2ccc(NC(=O)C3CC3)cc2C1=O	/	/	29%	-21%	22%
CCS(=O)(=O)C1=NN2C(=N)/C(=C\c3ccc(SCc4ccco4)o3)C(=O)N=C2S1	13µM*	50µM*	32µM*	32µM*	?
COc1ccc(CNC(=O)CN2C(=O)NC(Cc3ccccc3)(c3ccccc3)C2=O)cc1OC (centres undefined)	8.9µM*	4%	-3%	-2%	32%
COc1ccc(-c2[nH]c(-c3ccccc3)nc2SCC(=O)Nc2nccs2)cc1	11µM*	?	?	?	-4%
COc1ccccc1N1CCN(C(=O)Cn2cnc3onc(-c4ccc(F)cc4)c3c2=O)CC1	-11%[59 µM]	1%[57.1 µM]	/	-30%	-14%
O=C(Nc1ccc(N2CCCC2)cc1)c1cc(Br)ccc1Cl	8.9µM*	-34%	-11%	?	5%
COc1ccc(C(=O)COC(=O)C2CC3CCCC(C2)C3=O)cc1Br (centres undefined)	12%[0.501 µM]	-4%	-4%	-5%	38%
CN1CCN(C2=CC3=CC(=C(C#N)C#N)CCC3CC2)CC1 (centres undefined)	?	?	/	-21%	1%
SMILES	G9a block	BAZ2B block	L3MBTL1 inh	JMJD2A Tudor inh	HP1b chromo inh
COC(=O)c1ccc(CN2CCc3ccc(NC(=O)c4ccncc4)cc3C2)cc1	50µM*	-38%	/	-29%	23%
COc1ccc(Cl)cc1NC(=S)NC(=O)c1ccco1	-11%[12.7 µM]	4%	5%	11%	48%
CC(/C=N/N1C(=O)CSC1=S)=C\c1ccccc1	?	?	10%	-33%	-2%
O=c1/c(=C\c2cccnc2)sc2nc3ccccc3n12	-3%[12.7 µM]	3%	/	-4%	26%
Cc1ccc(Nc2ncnc3c2cnn3-c2ccccc2)c(C)c1	0%[59 µM]	-1%	/	-20%	24%
Cc1ccccc1NC(=O)c1ccc(N(Cc2ccccc2)S(C)(=O)=O)cc1	-5%[59 µM]	2%	/	-17%	18%
CN(C)c1ccc(CNC(=O)C2COc3ccccc3C2)cc1 (centres undefined)	?	-27%	/	-30%	-4%[57 µM]
O=[N+]([O-])CC(c1ccccc1)c1c[nH]c2ccccc12 (centres undefined)	/	/	/	-29%	23%
CCCCCOC(=O)C1=C(C)NC(=O)NC1c1ccc2c(c1)OCO2 (centres undefined)	10%	-1%	-3%	-29%	1%
CCCC(=O)n1nc(-c2ccccc2)nc1SC	1.1µM*	58%	10%	27%	120%
C=CCNC(=S)/C(=C(/[O-])c1ccc([N+](=O)[O-])cc1)[n+]1ccccc1	45µM*	4%	-27%	-11%[11.4 µM]	7%
CC(C)c1ccc(NC2CCCN(C(=O)CN3CCCC3=O)C2)cc1 (centres undefined)	1%[59 µM]	-21%	/	-20%	57%
S=C1NCCc2ccccc2C1c1ccccc1 (centres undefined)	?	45µM*	-12%	-32%	?
Cc1nc2cnc(Oc3cccc(Cl)c3)nc2n(Cc2ccc(F)cc2)c1=O	10%[0.501 µM]	/	/	/	/
CCN(CC)c1ccc2nc3ccccc3[n+](CC)c2c1	14µM*	40µM*	20µM*	?	?
COc1cccc(CNC(=O)c2cc3c(cc2Cl)N2CCCCCC2=NS3(=O)=O)c1	11µM*	10%	0%	-9%	33%
CC(C)(C)OC(=O)N1CCC(c2c(C(=O)N3CCN(c4ccccc4F)CC3)cnn2-c2ccccc2Cl)CC1	?	-11%[57.1 µM]	/	-27%	30%
CCC(=O)N(C1=C(NC)C(=O)c2ccccc2C1=O)C(C)C	-40%	-25%	/	-17%	3%
CCOC(=O)/C=C/C(=O)Nc1ccc(S(=O)(=O)Nc2cc(C)on2)cc1	50µM*	-19%	/	-6%	7%
CCOC(=O)c1sc2nc(N3CCCC3)c3c(c2c1N)CC(C)(C)OC3	?	36%	22%	-15%[57.1 µM]	42%
COc1ccc(CC(=O)Nc2ccc(N3CCCC3)c(C)c2)cc1	8.9µM*	?	/	?	?
C=CCNc1nc(-c2c(C)nc3ncccn23)cs1	5%[0.501 µM]	-4%	-2%[2.29 µM]	-11%	14%
CC1CCC(NC(=O)CCCn2sc3ccccc3c2=O)CC1 (centres undefined)	22µM*	-16%	/	?	10%
Clc1ccc(OCCCNCc2ccccc2)c2ccccc12	/	50µM*	-2%	28µM*	?

Compound activity as filed in PubChem BioAssay.
